# Compound activity from PubChem BioAssay.
# NPC1 prom act = NPC1 promoter activation; Huh7 NPC1 promoter luciferase reporter, 24 h; Potency, µM (titrated, usually from 9.22 µM), inactives show at the highest dose activation, hits mostly activators; actives 2.4% (n = 320,000); AID 485313; also: % of control where 0% means no effect; nearly all actives have a fitted effect of over 60% in size
#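 Luminescence read-out of NPC1 promoter-driven luciferase in stably transfected Huh7 cells; compounds delivered in DMSO and left 24 h at 37C, 5% CO2, qHTS titration format.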
# SMN2 splice up = increases expression of the SMN2 splice variant. HEK293 SMN2-luciferase splicing reporter, luminescence, 30-36 h. Potency, µM (highest dose often 46.1 µM), inactives show at the highest dose activity change, positive = activation, usual class: activators. actives 2.8% (n = 210,000); also: % of control where 0% means no effect; nearly all actives have a fitted effect of over 55% in size
#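 qHTS luciferase splicing reporter: luminescence rises when SMN2 exon 7 is included in transfected HEK293 cells. Compound exposure lasted 30-36 h at 37C, with 4.5 mM final sodium butyrate as control, followed by a ONE-Glo read.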
# Rab9 promoter act = activators of Rab9 promoter; Huh7 Rab9 promoter-luciferase reporter, luminescence, 24 h; Potency, µM (doses to about 9.22 µM), inactives show at the top dose activation, negative = inhibition, hits mostly activators; actives 2.8% (n = 320,000); also: % of control where 0% means no effect; nearly all actives have a fitted effect of over 60% in size
#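 Using Huh7 cells stably transfected with Rab9 promoter–luciferase, compounds were incubated 24 h at 37 °C, 5% CO2; luciferase luminescence was read 10 min after reagent addition.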
# FLuc modulator = counter-screen for miR-21 project: firefly luciferase inhibitors or activators. purified FLuc, Km substrates, luminescence inhibition. AID 588342. actives 6.9% (n = 360,000). Potency, µM (titrated, usually from 57.5 µM), for the others: at the highest dose activity change, negative = inhibition, most hits filed as inhibitors. P08659;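 also: plate controls were vehicle for no effect and reference inhibitor for full effect; nearly all actives have a fitted effect of over 55% in size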
# Target sequence (P08659 whole entry, looked up): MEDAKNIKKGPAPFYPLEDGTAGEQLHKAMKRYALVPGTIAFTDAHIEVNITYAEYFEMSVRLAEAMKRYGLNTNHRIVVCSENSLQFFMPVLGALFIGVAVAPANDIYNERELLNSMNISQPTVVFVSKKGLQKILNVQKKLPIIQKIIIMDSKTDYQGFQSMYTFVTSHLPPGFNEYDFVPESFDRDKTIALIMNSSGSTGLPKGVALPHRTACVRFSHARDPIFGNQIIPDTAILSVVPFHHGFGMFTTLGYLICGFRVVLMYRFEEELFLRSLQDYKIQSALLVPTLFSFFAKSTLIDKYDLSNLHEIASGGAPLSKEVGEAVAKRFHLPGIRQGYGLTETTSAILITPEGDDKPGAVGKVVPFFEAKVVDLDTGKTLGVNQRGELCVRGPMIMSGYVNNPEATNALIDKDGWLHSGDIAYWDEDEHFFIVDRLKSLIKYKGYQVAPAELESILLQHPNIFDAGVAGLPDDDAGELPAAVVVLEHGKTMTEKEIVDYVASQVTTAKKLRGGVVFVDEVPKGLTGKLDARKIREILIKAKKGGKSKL
#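 Biochemical qHTS of compounds, final roughly 60 µM downward over six points, against 10 nM purified firefly luciferase using Km concentrations of substrates (10 uM D-luciferin, 10 uM ATP) in Tris acetate pH 7.5 buffer; luminescence output.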
# ELG1 DNA repair = ELG1-dependent DNA repair inhibition; actives 2.3% (n = 330,000); Potency, µM (highest dose often 46.1 µM), for the others: at the top dose activity change, negative = inhibition, hits mostly inhibitors; HEK293T ELG1-luciferase reporter, luminescence, 16 h; DNA damage induced by 5-fluorouridine; also: % is scaled to controls: 0 for no effect and ±100 for the full control effect; nearly all actives have a fitted effect of over 55% in size
#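 In this reporter screen, reduction of luminescence relative to DMSO vehicle indicated activity. Compounds and 5-fluorouridine were added together to 2,000 cells per well, incubated for 16 hr at 37 °C, then developed with ONE-Glo.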
# ELG1 genotox = induces genotoxicity in HEK293T cells with luciferase-tagged ELG1; HEK293T ELG1-luciferase reporter, luminescence, 16 h; Potency, µM (highest dose often 46 µM), inactives show at the highest dose activity change, positive = activation, hits mostly activators; actives 1.3% (n = 330,000); AID 504466; also: % of control where 0% means no effect; nearly all actives have a fitted effect of over 60% in size
#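 Genotoxicity was scored as increased ELG1-luciferase reporter signal, measured by ONE-Glo luminescence (30 min, room temperature). Compound or vehicle exposure of the HEK293T reporter cells lasted 16 hr at 37°C.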
# Numbers without * were called inactive; ? = inconclusive; . = not tested or not shown. Shown are actives, neighbours in structure and some others; about 9.4% of the full set was active somewhere. Calls follow the shape of the dose curve; as a rule, active = well fitted curve in the direction sought with a large enough effect; inconclusive = small, poorly fitted or top-dose-only effect, or another doubt; inactive = no such curve, though single readings can be large; an effect the other way counts as inactive or inconclusive. Potency is read from the fitted curve at half-maximal effect.
SMILES,NPC1 prom act,SMN2 splice up,Rab9 promoter act,FLuc modulator,ELG1 DNA repair,ELG1 genotox
COc1cc(C(=O)N/N=C/c2sc(N3CCOCC3)nc2-c2ccccc2)cc(OC)c1OC,-1%,5%,-4%,-18%,12µM*,-5%
COc1ccc(-n2c(C)cc(C(=O)COc3ccc(C)nc3[N+](=O)[O-])c2C)cc1,-4%,-62%,-1%,-16%,18%,12%
CCOc1ccc(CN2C(=O)c3ccccc3Sc3ccc(C(=O)OC)cc32)cc1,.,.,.,0%,.,.
O=C(COC(=O)C1CCCCC1)Nc1ccc(N2CCCCC2)cc1,16%,-6%,14%,21µM*,?,6%
O=C(NCc1ccccc1)c1ccc2c(c1)nc1n2CCOC1,.,.,.,-10%,.,.
COC(=O)C1(C(C)=O)CC2=CC[C@@H]3C(=O)N(c4ccccc4)C(=O)[C@@H]3[C@@H]2Cc2ccccc2[C@@H]1C[N+](=O)[O-] (some centres undefined),.,6%,.,.,.,.
O=C(Nc1nc(-c2ccc(Cl)s2)cs1)c1cccs1,?,5%,27%,11µM*,-3%,7%
CCOc1ccc(CNC(=O)Cc2ccc(NC(=O)N3CCSc4ncccc43)cc2)cc1,.,.,.,-5%,.,.
COc1ccc(N=CC2=C(O)c3ccccc3C2=O)cc1,0.71µM*,4µM*,0.32µM*,0.15µM*,?,?
COCC(=O)N1CCC2(CC1)CN(C(=O)Nc1cccc(C#N)c1)C2,.,-4%,.,.,.,.
CCOc1ccc(C2C(=O)N(C3CCCCCC3)CC(=O)N2CCc2ccc(Cl)cc2)cc1OC (centres undefined),.,.,.,-4%,.,.
COc1ccc(OC)c(-c2nnc3n2N=C(c2ccc(OC(F)F)c(OCC4CC4)c2)CS3)c1,.,.,.,.,12µM*,-3%
CCc1ccc(/C=C2\Oc3ccc(C(=O)OC)cc3C2=O)cc1,29%,?,?,?,?,12%
CN1C(=O)/C(=C\C(=O)c2cccs2)c2ccccc21,4%,-20%,-10%,19µM*,?,-13%
COc1ccc(Cl)cc1NC(=O)Nc1cnccn1,9%,.,0%,4%,-2%,5%
O=C(COc1ccccc1)NNC1=NS(=O)(=O)c2ccccc21,-2%,-5%,17%,24µM*,22%,4%
COc1cc2oc(=O)cc(-c3ccc(-c4ccc(CO)cc4)cc3)c2c(OC)c1OC,.,.,.,.,5.8µM*,-5%
Cc1ccc(-c2nc3ccccn3c2C=O)cc1,?,.,3.5µM*,21µM*,?,?
O=S(=O)(c1cccc(-c2cn3ccccc3n2)c1)N1CCCCC1,-1%,.,-3%,?,-15%,-10%
CC(C)OCCCNC(=O)CN1C(=O)COc2ccc(S(=O)(=O)N3CCOCC3)cc21,.,-2%,.,-7%,.,.
Cc1cccc(N2CCN(C(=O)C3CCN(c4ncnc5c4nc4n5CCCCC4)CC3)CC2C)c1 (centres undefined),-22%,.,-21%,1%,4.1µM*,-15%
O=c1c2ccccc2ccc2ccccc12,1%,.,2%,.,22%,3%
COc1ccc(OC)c(-c2cc(C(=O)Nc3c(C)nn(Cc4ccccc4C)c3C)no2)c1,-10%,-33%,-6%,2%,26µM*,-15%
Cc1ccc(OCC(=O)Nc2cccc(C(=O)OCc3cc(=O)n4nc(C)sc4n3)c2)cc1,.,.,.,9.5µM*,.,.
CCN(C[C@H]1N[C@@](Cc2ccccc2)(C(=O)OC)[C@H]2C(=O)N(C)C(=O)[C@@H]12)S(=O)(=O)c1ccc(C(F)(F)F)cc1,.,.,.,.,23µM*,-6%
SMILES,NPC1 prom act,SMN2 splice up,Rab9 promoter act,FLuc modulator,ELG1 DNA repair,ELG1 genotox
CCOc1ccc(Sc2cc(C(=O)NC(C)c3ccccc3)c3ccccc3n2)cc1 (centres undefined),.,.,.,3%,.,.
Cc1cccc(NC(=O)C(=O)NNC(=O)c2ccc(C(C)(C)C)cc2)c1,0%,.,21%,-19%,3%,5%
N/C(=N\OC(=O)COc1ccccc1)c1cccnc1,-5%,-11%,2%,-1%,-16%,0%
COc1ccc(NC(=O)CCc2nc3ccccc3s2)c(OC)c1,-1%,6%,-2%,-1%,-6%,0%
O=C(N/N=C/c1ccccc1F)c1cccc2ccccc12,?,.,?,-8%,29%,6%
Cn1cc(CNCc2ccc(OC(F)(F)F)cc2)c(-c2ccc3c(c2)OCCO3)n1,-27%,.,-47%,1%,10%,-1%
N/C(=N\OC(=O)c1ccc(F)cc1)c1nonc1N,-2%,11%,-8%,1.5µM*,?,4%
Cc1ccc2c(CN3CCCCC3)cc(=O)oc2c1C,5%,.,2%,?,?,?
O=c1[nH]c(C2CCN(S(=O)(=O)Cc3ccccc3)CC2)nc2c1nnn2Cc1ccccc1,-4%,.,-4%,-1%,23µM*,-16%
CN(C)c1ccc(-c2nc3ccccn3c2/N=C/c2ccc(Br)cc2)cc1,?,3.2µM*,?,0.6µM*,?,?
Cc1ccc(-n2[nH]c(C)c(C=Nc3cc(C)ccn3)c2=O)cc1,-4%,?,1%,?,7%,7%
O=C(Nc1ccccc1C(=O)O)c1cc(S(=O)(=O)N2CCOCC2)cs1,1%,9%,4%,19µM*,20%,1%
COc1ccc(CCN2C(=O)c3cccc4cccc(c34)C2=O)cc1OC,27%,-12%,-8%,-10%,6%,2%
CCOc1ccc(-c2nnc(SCC(=O)NCc3ccccc3Cl)o2)cc1,.,.,.,17µM*,.,.
CN(C(=O)c1ccc2c(c1)N(Cc1cccc(Cl)c1)C(=O)c1ccccc1S2(=O)=O)C1CCCCC1,.,.,.,7%,.,.
COC(=O)c1c(NC(=O)CN2CCN(Cc3ccc4c(c3)OCO4)CC2)sc(C)c1C,1%,-15%,2%,2%,8.2µM*,-1%
Cc1ccccc1NC(=O)Cc1nc(COC(=O)c2ccc(Cl)c(S(N)(=O)=O)c2)cs1,-4%,.,1%,4%,5.2µM*,3%
CCc1ccc(OCc2ccc(C(=O)O)o2)cc1,?,.,?,2.1µM*,?,?
O=C(CCc1nnc(CCc2c[nH]c3ccccc23)o1)NC1CCC1,?,.,3.5µM*,21µM*,?,?
O=C(N1CCCC1)N1CCN(c2ncnc3c(-c4ccc(Cl)cc4)nsc23)CC1,22%,?,11%,17µM*,?,?
COc1ccc(-c2noc(N(c3ccc(F)c(Cl)c3)c3nc(-c4ccc(OC)c(OC)c4)no3)n2)cc1OC,.,3%,.,-7%,.,.
COc1ccc(-c2csc(NC(=O)c3cccs3)c2C(=O)O)cc1OC,13%,16%,15%,24µM*,?,-3%
CC1CC(C)(C)Nc2ccc(OC(=O)c3ccco3)cc21 (centres undefined),0%,.,?,6.7µM*,?,19%
CCOc1ccc(NC(=O)Cn2cc(C(=O)c3ccc(OCC)cc3)c(=O)c3cc4c(cc32)OCCO4)cc1,.,-5%,.,-9%,.,.
